High-throughput results from PubChem.
Sampled rows, rich in hits. Any-hit rate of the full collection: about 19%.
HT1080-NT tox – kills 2HG-producing HT-1080-NT fibrosarcoma cells; HT-1080-NT fibrosarcoma viability, CellTiter-Glo ATP luminescence, 48 h; Potency, µM (series often up to 46.1 µM), without a hit: top-dose activity, negative = less viability, hits mostly cytotoxic; 360,000 tested, 1.6% active;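 note: NT is the 2HG producing partner of a matched IDH1 knockdown line; potency is the fitted concentration of half-maximal effect; 0% = DMSO-treated cells and -100% = media-only wells without cells; nearly all actives have a fitted effect of over 55% in size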
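HT-1080-NT fibrosarcoma cells (2HG-overproducing), 750 cells/well in RPMI with 5% FBS, dosed after 2 h and incubated 48 h at 37C. CellTiter-Glo luminescence normalized to DMSO and no-cell wells; concentration-response curves fitted and classed.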
TDP1 cell noCPT – qHTS for Inhibitors of human tyrosyl-DNA phosphodiesterase 1 (TDP1): qHTS in cells in absence of CPT. DT40 Tdp1-/- hTDP1 cells, no CPT, ATP luminescence, 48 h. Potency, µM (highest dose often 46.2 µM), for the others: at the highest dose activity change, negative = growth inhibition, actives largely listed as inhibitors. 420,000 tested, 15% active. AID 686978, 2013; note: potency is the fitted concentration of half-maximal effect; nearly all actives have a fitted effect of over 55% in size
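Compound effects on proliferation are scored in DT40 Tdp1-/-;hTDP1 cells in the absence of CPT. ATP levels (CellTiter-Glo luminescence) are recorded after a ≥48 hr, 37 °C incubation.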
HT1080 IDH1KD tx – HT-1080 IDH1 knockdown cell toxicity (counter line); HT-1080 IDH1 knockdown viability, ATP luminescence, 48 h; Potency, µM (top dose mostly 46.1 µM), inactives show at the top dose activity, negative = toxicity, hits mostly cytotoxic; 360,000 tested, 2% active; AID 686971;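 note: potency is the fitted concentration of half-maximal effect; 0% = DMSO wells and -100% = cell-free medium wells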
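After a 2 h attachment period, IDH1KD HT-1080 cells took pin-transferred compound for 48 h at 37 °C; ATP-based luminescence after 10 min room-temperature reagent incubation reported viability.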
IL1B secr inh – inflammasome signaling inhibition, IL-1 beta readout; THP-1 LPS/ATP IL-1B secretion, AlphaLISA, 16 h; active compounds read low; activity change, % at 57.5 µM; 360,000 tested, 4.7% active; AID 743279; in the data active = activity change below about -50%; inconclusive = mostly about -30% to -49%
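THP-1 cells pretreated 1 hr with compounds (up to 57.5 uM final), then stimulated with LPS (250 ng/mL final) plus ATP (1.25 mM final); secreted IL-1B measured by AlphaLISA after 16 hr, decreased signal indicating inhibition.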
TDP1 cell CPT – growth inhibition of DT40 Tdp1-/-;hTDP1 cells with camptothecin (screen for TDP1 inhibitors); chicken DT40 Tdp1-/-;hTDP1 cells + 20 nM CPT, ATP luminescence, 48 h; Potency, µM (series often up to 46.2 µM), for the others: at the highest dose activity change, negative = growth inhibition, hits mostly inhibitors; 420,000 tested, 12% active; note: potency is the fitted concentration of half-maximal effect; nearly all actives have a fitted effect of over 55% in size
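Cell growth measured by CellTiter-Glo luminescence after a minimum 48 h, 37 C compound exposure with 20 nM CPT in Tdp1-knockout DT40 cells stably expressing hTDP1, seeded 400/well; qHTS titration format.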
An asterisk follows results filed as active; ? = inconclusive; / = no result shown. Unless noted, calls come from the whole dose curve; as a rule, active = well fitted curve in the direction sought with a large enough effect; inconclusive = small, poorly fitted or top-dose-only effect, or another doubt; inactive = no such curve, though single readings can be large; an effect the other way counts as inactive or inconclusive. Unless noted, % is set by controls: 0 for no effect and ±100 for the full control effect.

SMILES	HT1080-NT tox	TDP1 cell noCPT	HT1080 IDH1KD tx	IL1B secr inh	TDP1 cell CPT
O=C(O)c1ccc(/C=N/NC(=S)NC2CCCCC2)cc1	-15%	3%	-12%	73	4%
Clc1ccc(CSc2nnc(CNc3cccc(Cl)c3)o2)cc1	?	?	?	-3	?
O=C(Nc1cccc2[nH]ncc12)c1ccc(F)cc1	4%	7.3µM*	1%	6	?
Cc1cc(Br)c(NC(=O)c2c(-c3c(Cl)cccc3Cl)noc2C)c(Br)c1	8%	?	-6%	30	21µM*
CC(C)c1nc(SCC(=O)Nc2ccc3c(c2)OCCO3)c2c(=O)n(C)c(=O)n(C)c2n1	1%	?	4%	10	?
CC[C@H](C)[C@@H](C(=O)NCCCCCCCCCCC(=O)N1CCNCC1)n1cc(CCCCN=C(N)N)nn1	7%	?	10%	-1	?
CCC(C(=O)NCC1CCCO1)N(Cc1ccc(F)cc1)C(=O)CNS(=O)(=O)c1ccccc1 (configuration not stated)	4%	-19%	3%	-4	1%
CCCCn1c(C2CCCCC2)nc2cc3[nH]c(=O)c(C(C)C)nc3cc21	-4%	?	-2%	24	?
O=C(CCCC(=O)N(CC(=O)NC1CCCCC1)c1cccc(F)c1)Nc1ccccn1	7%	-4%	0%	18	0%
CC[C@]12c3[nH]c4cc(-c5ccco5)ccc4c3CCN1C(=O)[C@@H](CC(=O)NCc1ccco1)C[C@@H]2C(=O)N1CCN(C(=O)C2CC2)CC1	-3%	16µM*	-5%	-16	16µM*
O=C(NCCC1CCCCN1S(=O)(=O)c1cccs1)C(=O)Nc1ccc(F)cc1 (configuration not stated)	-12%	?	?	-63*	?
Cc1ccc(-c2onc3ccc(C(=O)/C=C/N(C)C)cc23)cc1	-13%	?	?	-25	?
CCCCCCCCNc1ncnc2ccccc12	?	0.26µM*	?	-61*	0.29µM*
COc1ccc([C@H]2CC(=O)C=C(c3ccc4cc[nH]c4c3)C2)cc1	2%	23µM*	-3%	-7	26µM*
Nc1ccccc1Nc1nc2ccccc2[nH]1	-30%	26µM*	-28%	-15	?
COc1ccc(CCCNC(=O)C2CCC(=O)N(CC3CCCCC3)C2)cc1 (configuration not stated)	-6%	18µM*	-15%	-6	16µM*
O=C(c1cccc(F)c1)N1CCC2(CCCN(c3ccncc3)C2)CC1	/	?	/	/	-5%
COc1ccc(N2CCN(C(=O)CSc3ccc([N+](=O)[O-])cc3)CC2)cc1	13%	23µM*	-3%	-10	?
Cc1cc(-c2nn(-c3ccccc3F)cc2CN(C)CC(O)CO)c(C)s1 (configuration not stated)	3%	-26%	-5%	-10	-17%
Cn1ccc2c(OCC(=O)NCc3ccc(F)cc3)cccc2c1=O	/	?	/	/	-30%
O=C(NCCCc1ccccc1)c1cccc([N+](=O)[O-])c1	2%	-26%	6%	-3	-25%
O=C(Cn1cc(SCc2c(F)cccc2Cl)c2ccccc21)N1CCCCCC1	/	?	/	/	23µM*
O=C(NCCCN1CCN(c2cccc(Cl)c2)CC1)Nc1ccccc1C(F)(F)F	/	?	/	/	15µM*
COc1ccc(C(CCN2CCOCC2)c2c(OC)cc(OC)c3ccc(=O)oc23)cc1 (configuration not stated)	-1%	21µM*	0%	-3	?
CCOC(=O)c1ccc(-n2c(CCC(=O)O)ccc2-c2cccs2)cc1	-11%	?	?	-70*	-19%
SMILES	HT1080-NT tox	TDP1 cell noCPT	HT1080 IDH1KD tx	IL1B secr inh	TDP1 cell CPT
CCN(CC)CCCn1c2c(c(SCC(=O)Nc3ccc(F)c(F)c3)nc1=O)CCC2	-25%	-1%	-19%	-23	-5%
O=C(c1ccco1)N1CCC(c2nc3c(nnn3Cc3c(Cl)cccc3Cl)c(=O)[nH]2)CC1	-5%	?	-22%	17	-18%
CCc1cc2c(cc3c(=O)n(CC(=O)NC4CCCCC4)ncn32)s1	/	-13%	/	/	1%
Cc1ccccc1OCC(=O)Nc1ccccc1N1CCOCC1	-13%	10µM*	-10%	9	-18%
CCOc1ccc(CNC(=O)c2oc3c(c2C)-c2nn(Cc4cccc(Cl)c4)cc2CC3)cc1	/	16µM*	/	/	18µM*
CN(C)CCCn1c(=O)n(CCc2ccccc2)c(=O)c2c3c(sc21)CCCCC3	5%	23µM*	0%	?	?
CCCCNC(=O)CC1N=C2c3ccccc3N=C(SCC(=O)Nc3cccc(OC)c3)N2C1=O (configuration not stated)	-21%	-18%	-14%	-13	-21%
COc1ccccc1C(=O)NCC(=O)NC1CCCc2ccccc21 (configuration not stated)	-2%	?	-1%	29	?
CS(=O)(=O)N1CCN(c2ccccc2NC(=S)NC(=O)c2ccco2)CC1	-2%	?	0%	16	?
Cc1ccc(/C=N/NC(=O)C2COc3ccccc3O2)s1 (configuration not stated)	?	1.6µM*	1.8µM*	-12	1.2µM*
CC1=NN(c2ccccc2)C(=O)/C1=C\C=C\c1ccccc1	4.1µM*	7.3µM*	3.7µM*	/	4.6µM*
C=CCn1c(SCc2c(C)noc2C)nc2sc(C)c(C)c2c1=O	16µM*	18µM*	11µM*	-22	21µM*
NC(=O)CC(NC(=O)c1ccccc1)c1ccc(N2CCN(c3ccc(F)cc3)CC2)c([N+](=O)[O-])c1 (configuration not stated)	5%	8.2µM*	-6%	-12	18µM*
COCCC1CCCCN1C(=O)c1cc(COc2ccc(-n3cncn3)cc2)on1 (configuration not stated)	-3%	2.1µM*	?	-15	5.2µM*
COC(CN(C(=O)CCl)C(C(=O)NC1CCCC(C)C1C)c1ccc(C)cc1)OC (configuration not stated)	-1%	21µM*	-1%	-100*	5.2µM*
Cc1ccccc1OCCn1cc(C(=S)N2CCN(C)CC2)c2ccccc21	-10%	15µM*	-11%	?	?
CC(=O)Oc1ccc(C(=O)O)c(OC(C)=O)c1	17%	9%	1%	15	2%
CNC(=O)c1c(NC(=O)c2ccc(S(=O)(=O)N3CCCC(C)C3)cc2)sc2c1CCC2 (configuration not stated)	/	18µM*	/	/	21µM*
Cc1ccc(Cc2c(C(C)(C)C)nc3cc(C)c(Br)c(C)n23)cc1	-2%	?	-6%	77	?
O=S(=O)(NCCCc1ccccc1)c1ccccc1	3%	2%	6%	15	-6%
Cc1nc2nc(-c3ccc(Cl)cc3Cl)nn2c(C)c1CCC(=O)Nc1ccc(F)cc1	/	0%	/	/	1%
